Assay outcomes: PubChem, National Center for Advancing Translational Sciences (NCATS)
In the library only some 3.2% were active in any assay of this set; here they are far more common.
ClpP mod: qHTS Assay for Activators of ClpP; purified B. subtilis ClpP, FRET peptide cleavage, 20 min; Potency, µM (highest dose often 57.5 µM), without a hit: at the highest dose activity change, negative = active; actives 1.9% (n = 340,000); AID 651965, 2013; active means well fitted falling curve with a large enough effect; inconclusive means small, poorly fitted or top-dose-only effect; inactive means no such curve, though single readings can be large or run the other way; further: the source files actives as falling curves though it sought activators and does not explain the sign; nearly all actives have a fitted effect of over 65% in size
Target sequence (P80244 whole entry, looked up): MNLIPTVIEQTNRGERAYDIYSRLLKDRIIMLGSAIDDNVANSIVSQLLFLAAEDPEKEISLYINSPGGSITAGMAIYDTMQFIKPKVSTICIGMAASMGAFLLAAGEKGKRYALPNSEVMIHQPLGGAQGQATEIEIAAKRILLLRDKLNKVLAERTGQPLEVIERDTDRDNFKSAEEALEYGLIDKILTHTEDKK
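Purified B. subtilis ClpP, 10 microg/mL final in Tris/HCl pH8 with KCl, BSA, glycerol and Tween-20, cleaved an Abz/nitrotyrosine-quenched decapeptide. Fluorescence (ex 320, em 430) was read at 0 and 20 min at room temperature. Delta was normalized to 5.8 microM ADEP and DMSO/no-enzyme controls.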
GLP1R inv ag: qHTS of GLP-1 Receptor Inverse Agonists (Inhibition Mode); HEK293 GLP-1R CRE-luciferase, luminescence, 24 h; GLP-1R form is constitutively active; AID 624417, 2012; actives 1.6% (n = 410,000); Potency, µM (doses to about 38.3 µM), without a hit: at the highest dose activity change, negative = inhibition, hits mostly inhibitors; further: on the % scale 0 is the no-effect control and ±100 the full control effect; nearly all actives have a fitted effect of over 55% in size
Target sequence (P43220 whole entry, looked up): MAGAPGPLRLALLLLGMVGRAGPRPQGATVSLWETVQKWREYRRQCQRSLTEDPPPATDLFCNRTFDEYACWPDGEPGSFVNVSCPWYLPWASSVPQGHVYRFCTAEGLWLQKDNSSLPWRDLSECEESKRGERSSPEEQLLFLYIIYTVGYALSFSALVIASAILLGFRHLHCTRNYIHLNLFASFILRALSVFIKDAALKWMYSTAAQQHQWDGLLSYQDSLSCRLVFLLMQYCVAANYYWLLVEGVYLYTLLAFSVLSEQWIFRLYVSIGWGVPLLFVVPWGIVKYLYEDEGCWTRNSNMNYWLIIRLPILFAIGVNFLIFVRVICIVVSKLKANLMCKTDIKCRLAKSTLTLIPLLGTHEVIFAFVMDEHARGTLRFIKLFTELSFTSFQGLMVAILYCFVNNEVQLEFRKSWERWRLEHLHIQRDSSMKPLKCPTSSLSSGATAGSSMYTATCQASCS
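Assay principle: reduced luminescence from a cAMP-responsive reporter in HEK293 cells co-expressing a constitutively active GLP-1R. Conditions: 24 hr compound incubation, 37 deg C, 5% CO2.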
GLP-1R agonist: qHTS of GLP-1 Receptor Agonists | actives 0.007% (n = 380,000) | Glucagon-like peptide 1 receptor (Homo sapiens), P43220 | HEK293 GLP-1R CRE-luciferase, luminescence, 4-6 h; cells express a hypersensitive GLP-1R form | Potency, µM (top dose mostly 45.6 µM), without a hit: at the highest dose activation, actives largely listed as activators; further: % of control where 0% means no effect
HEK293 tox: qHTS of GLP-1 Receptor Inverse Agonists: Cytotox Screen. actives 0.13% (n = 410,000). HEK293 cAMP-luciferase reporter cells, luminescence, 24 h. Potency, µM (titrated, usually from 38.3 µM), inactives show top-dose activity change, negative = inhibition, usual class: inhibitors. AID 624418, 2012;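 further: loss of luciferase light is scored as toxicity; on the % scale 0 is the no-effect control and ±100 the full control effect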
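To flag toxic compounds, the library was rerun on cells for 24 hr at 37 deg C and 5% CO2. Viability-linked luminescence was captured 12 min after adding luciferase detection reagent.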
Active calls of the source: *; [ ] = dose if it differs, or a comment. Unless noted, the call rests on the fitted dose curve; in most records, active means well fitted curve in the direction sought with a large enough effect; inconclusive means small, poorly fitted or top-dose-only effect, or another doubt; inactive means no such curve, though single readings can be large; an effect the other way counts as inactive or inconclusive. Potency means the concentration at half of the fitted maximal effect.

`COc1ccc(C(=O)N2CCN(c3ccc(N4CCOCC4)nn3)CC2)cc1OC` gave ClpP mod 25.1µM*, GLP1R inv ag 15.7%, GLP-1R agonist -3.2% and HEK293 tox -2.0%.
For CCOC(=O)c1ccc(N2CCN(c3ccc(F)cc3)CC2)c(NC(=O)Nc2ccc(CC)cc2)c1 the results were ClpP mod -3.6%, GLP1R inv ag 6.8% and HEK293 tox 1.6%.
Screening Nc1nc(Nc2ccccc2)nc2ccccc12 returned ClpP mod -3.6%, GLP1R inv ag inconclusive, GLP-1R agonist -17.2% and HEK293 tox 14.8%.
`Cc1ccc2[nH]c(=O)c(CN(CCCO)Cc3nnnn3Cc3ccccc3)cc2c1` gave ClpP mod -21.1%.
`O=C(NCc1nc(-c2ccc(C(F)(F)F)cc2)no1)Nc1ccc(OC(F)(F)F)cc1` gave GLP1R inv ag 2.82µM*, GLP-1R agonist 0.1% and HEK293 tox inconclusive.
For Clc1ccc(C2=CC(c3ccco3)n3ncnc3N2)cc1 (centres undefined) the results were ClpP mod 31.6µM*, GLP1R inv ag 13.4%, GLP-1R agonist 5.0% and HEK293 tox inactive.
`Cc1[nH]n2c(=O)c3c(nc2c1-c1ccccc1)CCC3` gave ClpP mod 31.6µM*, GLP1R inv ag -4.5%, GLP-1R agonist -11.8% and HEK293 tox -1.9%.
`O=C(Cn1ncc2c3ccccc3n(Cc3ccccc3)c2c1=O)N1CCN(c2ncccn2)CC1` gave ClpP mod 31.6µM*, GLP1R inv ag -2.8%, GLP-1R agonist 13.0% and HEK293 tox 0.2%.
`O=C(NCCCN1CCN(Cc2ccccc2Cl)CC1)Nc1ccccc1` gave ClpP mod -4.5%, GLP1R inv ag -29.7%, GLP-1R agonist 14.9% and HEK293 tox -10.5%.
Screening O=C(CCS(=O)(=O)c1cccc2nonc12)Nc1ccc(F)cc1F returned ClpP mod 0.5%, GLP1R inv ag 21.2%, GLP-1R agonist 0.6% and HEK293 tox -1.2%.
`CCCN1CCc2c(sc(NC(=S)NC(=O)c3ccccc3)c2C#N)C1` gave ClpP mod -4.5%, GLP1R inv ag 12.1%, GLP-1R agonist 0.6% and HEK293 tox 5.7%.
Cc1cccc(C)c1NC(=O)c1cn(-c2ccccc2)nc1-c1ccccc1 was read as ClpP mod 0.4%, GLP1R inv ag -1.0%, GLP-1R agonist -0.9% and HEK293 tox -13.9%.
`CCn1c(SCc2ccccc2)nnc1C1CCCCC1` gave ClpP mod 0.7%, GLP1R inv ag 3.98µM*, GLP-1R agonist 12.6% and HEK293 tox 1.2%.
For COc1cc(NC(=O)CC2C(=O)N(c3cccc(C)c3)C(=O)N2Cc2ccc(F)cc2)cc(OC)c1 (centres undefined) the results were ClpP mod 1.0%, GLP1R inv ag inconclusive and HEK293 tox -17.8%.
`Cn1c(=N)n(CC(O)c2cccc3ccccc23)c2ccccc21` (centres undefined) gave ClpP mod 8.91µM*, GLP1R inv ag inconclusive, GLP-1R agonist 17.4% and HEK293 tox inconclusive.
For Cc1ccnc(NC(=O)CCC(=O)c2cccs2)c1 the results were GLP1R inv ag 5.62µM*, GLP-1R agonist -5.0% and HEK293 tox 3.1%.
COc1ccc(-c2cc(C(=O)NCCN3CCOCC3)c3ccccc3n2)cc1 was read as ClpP mod 35.5µM*, GLP1R inv ag 3.2%, GLP-1R agonist 7.2% and HEK293 tox -3.8%.
Screening CN(Cc1ccco1)C(=O)CN1C(=O)NC(c2ccccc2)(c2ccccc2)C1=O returned ClpP mod 0.5%, GLP1R inv ag inconclusive, GLP-1R agonist -0.7% and HEK293 tox -3.5%.
`O=C(NCc1ccc2c(c1)OCO2)c1ccc(CSCc2ccccc2Cl)o1` gave ClpP mod -0.9%, GLP1R inv ag 10µM*, GLP-1R agonist 3.5% and HEK293 tox 2.4%.
`O=C(CSc1ccc(C(F)(F)F)cc1[N+](=O)[O-])Nc1ccc2ccccc2c1` gave ClpP mod 28.2µM*, GLP1R inv ag 12.6%, GLP-1R agonist -8.0% and HEK293 tox 0.8%.
`Cc1nn(CCC#N)c2nc(-c3ccccc3)cc(C(F)(F)F)c12` gave ClpP mod 31.6µM*, GLP1R inv ag inconclusive, GLP-1R agonist 4.7% and HEK293 tox 0.7%.
Screening O=C(CSc1nnc(-c2ccc(O)cc2)o1)c1ccc(Br)cc1 returned ClpP mod -3.4%, GLP1R inv ag 8.91µM* and HEK293 tox -7.0%.
COc1ccc(S(=O)(=O)N2CCCc3ccccc32)cc1OC was read as ClpP mod 2.1%, GLP1R inv ag inconclusive, GLP-1R agonist 13.4% and HEK293 tox 7.6%.
O=C(Nc1ccccc1C(=O)OCc1cc(=O)n2nc(C3CC3)sc2n1)c1ccc(Cl)cc1 was read as ClpP mod 0.1%, GLP1R inv ag 4.7% and HEK293 tox 1.7%.
For O=C1c2ccccc2NC(c2ccc([N+](=O)[O-])cc2)N1O (centres undefined) the results were GLP1R inv ag 10µM*, GLP-1R agonist 10.8% and HEK293 tox 2.9%.
For CCCCNC(=O)c1nn(C)c2c1CSc1ccccc1-2 the results were ClpP mod 0.1%, GLP1R inv ag inconclusive and HEK293 tox 6.7%.
`CC1(C)CC[C@]2(C(=O)n3ccnc3)CC[C@]3(C)[C@H](C(=O)C=C4[C@@]5(C)C=C(C#N)C(=O)C(C)(C)[C@@H]5CC[C@]43C)[C@@H]2C1` gave ClpP mod -2.3%, GLP1R inv ag 2.51µM*, GLP-1R agonist -1.7% and HEK293 tox -10.2%.
`COc1ccc(OC)c(NS(=O)(=O)c2cc3c(cc2Cl)N(C(C)=O)CCO3)c1` gave ClpP mod -0.3%, GLP1R inv ag 5.9%, GLP-1R agonist -2.3% and HEK293 tox 0.6%.
For CCN1CCN(C(=O)Cn2ncc3c4ccccc4n(Cc4ccccc4)c3c2=O)CC1 the results were ClpP mod 4.6%, GLP1R inv ag inconclusive and HEK293 tox -18.6%.
Screening O=C(CCN1C(=O)c2cccc3cccc(c23)C1=O)NCC1CCCO1 (centres undefined) returned GLP1R inv ag 45.0%, GLP-1R agonist 4.2% and HEK293 tox -1.6%.
